Rows were chosen to be rich in hits. Some 2.9% of all compounds tested hit in one or more screens of this group.
B2AR arrestin = recruits beta-arrestin to the human beta2-adrenergic receptor; P07550; beta-arrestin recruitment to beta2AR, cell-based reporter; Potency, µM (top dose mostly 46.1 µM), inactives show at the highest dose activation, most hits filed as activators; 330,000 compounds, 0.02% hits; AID 492947; active = well fitted activation curve with a large enough effect; inconclusive = small, poorly fitted or top-dose-only effect;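 also: potency is read from the fitted curve at half-maximal effect; 0% = DMSO controls and full agonism = EC100 isoproterenol or metaproterenol; nearly all actives have a fitted effect of over 65% in size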
Target sequence (P07550 whole entry, looked up): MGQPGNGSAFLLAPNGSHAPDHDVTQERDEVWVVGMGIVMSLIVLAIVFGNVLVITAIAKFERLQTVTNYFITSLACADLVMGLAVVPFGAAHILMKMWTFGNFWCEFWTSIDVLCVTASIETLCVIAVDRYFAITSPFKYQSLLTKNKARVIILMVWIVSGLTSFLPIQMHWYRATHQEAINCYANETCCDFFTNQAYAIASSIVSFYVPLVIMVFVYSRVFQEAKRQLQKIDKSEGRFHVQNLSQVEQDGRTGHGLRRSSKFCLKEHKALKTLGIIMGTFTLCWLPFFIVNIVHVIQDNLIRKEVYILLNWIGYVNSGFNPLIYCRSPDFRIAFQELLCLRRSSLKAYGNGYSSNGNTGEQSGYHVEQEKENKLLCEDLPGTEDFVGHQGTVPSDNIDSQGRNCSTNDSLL
D3 ag = agonists of human D3 dopamine receptor; D3R DiscoveRx beta-arrestin cells, luminescence, 90 min; max activation, %; 410,000 compounds, 0.58% hits; AID 652048; in the data active = max activation above about 30%; also: 0% is about no effect
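Cells at 1500/well, incubated overnight, then treated with pinned compounds (dopamine as control) for 90 min at 37 degrees C. DiscoveRx reagent added for 30 - 60 minutes at room temperature; luminescence read.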
DRD3 antagonist = blocks the human D3 dopamine receptor; AID 652054; 360,000 compounds, 2.5% hits; P35462; D3R cells, DiscoveRx beta-arrestin luminescence, antagonist mode; hits give low values; max response, negative = inhibition, %; in the data active = max response below about -50%; inconclusive = no clear call, values can overlap the other calls; also: % is scaled to controls: 0 for no effect and ±100 for the full control effect
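Cells expressing the human receptor were seeded at 1500 cells/well, incubated overnight at 37 degrees C in 5% CO2, then exposed to library compounds with dopamine controls for 90 minutes at 37 degrees C before luminescent detection.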
TSHR antag = blocks TSH signaling through the human TSH receptor. P16473. TSHR-expressing cells, TSH-stimulated cAMP HTRF, 2 h; hits give low values. activity change, negative = inhibition, % at 11.5 µM. 330,000 compounds, 0.2% hits;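 active = activity change below a set negative limit, meaning inhibition stronger than a set level, cut at about -70% in these data; inconclusive = activity change between two set negative limits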; also: % is scaled to controls: 0 for no effect and ±100 for the full control effect
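Inhibition of cAMP made by TSHR-expressing cells under TSH stimulation (4nM final, EC80; 2 h, 37 deg C) is quantified with a one-step lysis HTRF kit, anti-cAMP cryptate versus cAMP-d2.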
Numbers without * were called inactive; u = inconclusive; x = no result shown.

SMILES | B2AR arrestin | D3 ag | DRD3 antagonist | TSHR antag
CCn1c(SCC(=O)NNC(=O)Cc2ccccc2)nnc1-c1ccccc1 | 0% | -10 | -51* | -2
Cc1cc(Cl)ccc1OCC(=O)OC(C)C(=O)N(C)C (stereo not given) | -1% | 2 | 8 | 5
CCO[C@@H]1OC(C(=O)O)=C[C@H](C2CCCCC2)[C@H]1CCCO | 0% | 35* | 16 | -1
O=C(NC(=S)Nc1ccc(CN2CCOCC2)cc1)c1ccccc1[N+](=O)[O-] | 0% | -11 | -107* | 12
COc1cccc(OC)c1OCCNCC1CSc2ccccc2O1 (stereo not given) | x | -81 | -95* | -12
Cc1ccc(CNC(=O)CCCn2c(=O)c3ccccc3n(CC(=O)Nc3ccc(C)c(C)c3)c2=O)cc1 | x | 4 | x | x
O=C(NCC(c1ccco1)N1CCCC1)c1cc2ccccc2s1 (stereo not given) | 0% | -19 | -59* | -1
CN(C)CC/C=C1/c2cc(F)ccc2Sc2ccc(Cl)cc21 | x | -14 | -84* | x
COc1ccc(CCNC(=O)CCCn2c(=O)c3ccccc3n(CC(=O)Nc3ccc(C)cc3Cl)c2=O)cc1OC | x | 5 | x | x
O=[N+]([O-])c1cccc(OCCCN2CCC(Cc3ccccc3)CC2)c1 | x | -21 | -101* | x
CCN(CC)S(=O)(=O)c1ccc(N=Nc2c(C)[nH]n(C(N)=S)c2=O)cc1 | u | 9 | -93* | -4
CCOC(=O)N1CCN(C2CC(=O)N(c3ccc(C)cc3)C2=O)CC1 (stereo not given) | 0% | -11 | -63* | 0
Cc1cccc(Sc2c([N+](=O)[O-])ncn2C)c1 | -1% | -3 | u | 47
CCc1nn(C(CC)C(=O)NCCCN2CC(C)CC(C)C2)c(=O)c2cc3oc(C)cc3n12 (stereo not given) | 0% | -22 | -57* | -3
COc1ccc(NC(=S)NC(NC(=O)c2cccc(C)c2)C(Cl)(Cl)Cl)c([N+](=O)[O-])c1 (stereo not given) | 0% | -8 | -82* | -3
COc1ccc(NC(=O)CCN2CCCC(C)C2)cc1 (stereo not given) | -1% | 0 | -74* | 0
O=C1NC(c2ccccc2)=C(c2nc3ccccc3s2)C(c2ccc(F)cc2)N1 (stereo not given) | 0% | 14 | -56* | 23
Nc1c(Br)cc(Br)c2c1C(=O)c1c(cccc1S(=O)(=O)O)C2=O | x | -17 | -55* | x
Cn1c(CN2CCCC2)nc2cc(NS(=O)(=O)c3ccccc3)ccc21 | 0% | -35 | -80* | 2
CCOc1ccccc1NC(=O)n1ncc2cc(Cl)ccc21 | x | -11 | x | x
NC(=O)CC(NC(=O)Cc1cccc2ccccc12)c1ccc(NC2CCCCCC2)c([N+](=O)[O-])c1 (stereo not given) | 0% | -12 | -23 | -4
O=C(Cc1ccccc1)NCCc1ccc(Cl)cc1Cl | -1% | 2 | 16 | -5
Cc1ccc(NC(=O)Cn2nnc(C(=O)Nc3ccc(C)c(C)c3)c2N)cc1 | 0% | -7 | -66* | 12
COc1ccc(-c2cc3c(=O)n(CC(=O)NCCCN4CCC(Cc5ccccc5)CC4)ncn3n2)cc1 | 0% | -23 | -101* | 11
CCOC(=O)C(=O)Nc1ccccc1C(=O)OCC | 0% | 0 | 14 | 8
SMILES | B2AR arrestin | D3 ag | DRD3 antagonist | TSHR antag
COc1ccc(C(=O)NC(=S)Nc2ccc(Cl)c(C(=O)O)c2)cc1 | 0% | -6 | -17 | -6
CN(C)c1ccc(CNC(=O)C2CCCN(S(=O)(=O)c3ccc4c(c3)oc(=O)n4C)C2)cc1 (stereo not given) | x | 7 | x | x
Cc1ccc(NC(=O)c2nc(S(C)(=O)=O)ncc2N(Cc2ccc(C(C)(C)C)cc2)Cc2ccco2)cc1C | x | 1 | x | x
Cc1ccc(C)c(N2CCN(C(=O)c3cnc4c(-c5ccccc5)c(C)nn4c3C)CC2)c1 | x | 17 | x | x
O=C(NC(=S)NCc1ccccc1)C1CCCCC1 | 12% | -2 | -54* | -9
Cc1ccsc1CN(C(=O)c1ccc(OCC(C)C)cc1)C1CCS(=O)(=O)C1 (stereo not given) | x | 2 | x | x
CCCN(CCC)C(=O)Cn1c(SCc2cccc(C(F)(F)F)c2)nc2cccnc21 | x | -3 | x | x
COc1ccc(CN2CCN(C(=O)c3cccs3)CC2)cc1 | 0% | -13 | -58* | 4
Cc1nn(C(=O)c2cccc(F)c2)c(C)c1S(=O)(=O)N1CCOCC1 | x | 7 | x | x
Cc1snc(S(=O)(=O)/C(C#N)=N\Nc2ccccc2)c1C#N | x | -1 | -18 | x
COc1cc(C2C=C(C34CC5CC(CC(C5)C3)C4)NC(=S)N2)cc(OC)c1OC (stereo not given) | 0% | -17 | -82* | -14
O=C1CC2(CCCC2)CC(=O)N1CCCCN1CCN(c2ncccn2)CC1 | -2% | -89 | -100* | -7
COc1ccc2[nH]c3c4c(ccc3c2c1)C(=O)C=CC4=O | u | -18 | -105* | -33
CSc1cnn(CCC#N)c(=O)n1 | x | 0 | 6 | x
Cc1ccc(CN2COc3ccc4c(-c5ccccc5)cc(=O)oc4c3C2)cc1 | x | -12 | x | x
Cc1ccc2c(c1)cc1c(=O)n(Cc3cccc(Cl)c3)nc(C)n12 | x | 6 | x | x
Oc1ccccc1N1CCN(c2ncnc3scc(-c4ccccc4)c23)CC1 | 0% | 39* | 106 | -4
COc1ccccc1/C=C/C(=O)OC(C)CN1CCCCC1 (stereo not given) | -1% | -14 | -60* | -9
O=S1(=O)c2ccccc2N(Cc2cccc(C(F)(F)F)c2)c2ccccc21 | x | -15 | x | x
Cc1ccc(O)c(Nc2nc3ccccc3c3nncn23)c1 | x | 4 | x | x
COc1ccc(-c2oc3ccc(N4CCOCC4)cc3c2C#CC2(O)CCCCC2)cc1 | x | 84* | 90 | x
Cc1ccc(N2CC(NC(=O)c3ccc(Br)o3)CC2=O)cc1C (stereo not given) | x | 2 | x | x
O=C1CC(Sc2nnc(-c3ccccc3)o2)C(=O)N1c1ccccc1 (stereo not given) | 0% | -2 | -15 | 4
Cc1ccc(OCCN2C(=O)C(=O)c3cc(C)ccc32)cc1 | 0% | -11 | u | 8
CCC(=O)N1CCc2cc(S(=O)(=O)NC(C(=O)NCCc3ccccc3)C(C)C)ccc21 (stereo not given) | x | -13 | x | x
CCCn1c(C(C)Nc2nc(-c3cccc(Br)c3)cs2)nc2ccccc21 (stereo not given) | 0% | 31* | 14 | -1
COc1cc(OC)cc(-c2c(Sc3ccccc3)c3cc(-c4cnc(OC)nc4)ccc3n2C)c1 | x | 40* | u | x
COc1ccc(CNC(=O)CSc2ncc(S(=O)(=O)c3ccc(C)c(Cl)c3)c(=O)[nH]2)cc1 | x | 2 | x | x
